High-throughput results (PubChem)
GPR151 activ: activators of human GPR151; Q8TDV0; PathHunter beta-arrestin GPR151 cells, luminescence; activation, % at 11.2 µM; 650,000 tested, 1% active; AID 1508602; in the data active means activation above about 4.9%;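 further: 0% = median of compound wells and 100% = cells with positive control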
Target sequence (Q8TDV0 whole entry, looked up): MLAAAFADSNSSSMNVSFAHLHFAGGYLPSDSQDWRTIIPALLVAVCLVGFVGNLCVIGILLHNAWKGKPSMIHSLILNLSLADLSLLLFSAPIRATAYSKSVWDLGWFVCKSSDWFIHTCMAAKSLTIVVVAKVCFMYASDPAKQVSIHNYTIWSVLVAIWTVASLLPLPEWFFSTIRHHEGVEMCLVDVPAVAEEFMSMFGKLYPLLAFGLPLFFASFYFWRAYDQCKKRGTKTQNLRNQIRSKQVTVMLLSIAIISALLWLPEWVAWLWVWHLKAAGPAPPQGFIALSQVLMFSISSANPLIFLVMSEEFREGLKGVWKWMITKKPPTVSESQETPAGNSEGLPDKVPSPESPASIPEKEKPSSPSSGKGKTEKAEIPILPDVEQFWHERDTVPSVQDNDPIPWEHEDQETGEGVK
MITF inh: inhibitors of human MITF. AlphaScreen MITF homodimerization, bead proximity signal. AID 1259374. inhibition, % at 2.6 µM. 650,000 tested, 0.91% active; in the data active means inhibition above about 50%;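 further: 0% = vehicle wells with protein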
TEAD-YAP inh: TEAD-YAP interaction inhibition; HEK-TIYL cells, TEAD-Gal4/YAP UAS-luciferase luminescence; inhibition, % at 9.12 µM; 640,000 tested, 1.4% active; in the data active means inhibition above about 32%;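 further: 0% = median of test compound wells and 100% = reference inhibitor wells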
FBW7 activator: activators of human E3 ligase FBW7 | 650,000 tested, 0.13% active | Q969H0 | AlphaScreen FBW7–phospho-cyclin E peptide binding, activator screen | normalized activity (activation), % at 26.1 µM; in the data active means normalized activity above about 1.9%;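 further: purified mutant Fbw7 with reduced substrate affinity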
Numbers without * were called inactive; ! = a repeat was not active. Most compounds without a hit are left out; they make up all but 3.5% or so of the library.

Results for COc1ccc(-c2nc(N)c3ncn(-c4ccsc4)c3n2)cn1 ?
GPR151 activ: -0.4; MITF inh: -7.8; TEAD-YAP inh: 62.4*; FBW7 activator: -0.1

What do the screens show for `CCOC(=O)CN1CCN(c2ccc(-c3cccc(C=O)c3)cn2)CC1`?
GPR151 activ: -0.8; MITF inh: 14.6; TEAD-YAP inh: 10.8; FBW7 activator: 0.5

What do the screens show for `CC(=O)n1c2c(c3ccccc31)OC(N)=C(C#N)C2c1ccc(F)cc1` (stereo not drawn)?
GPR151 activ: 0.7; MITF inh: -3.9; TEAD-YAP inh: 6.2; FBW7 activator: 0.0

How did CC1CCN(Cc2ccc([N+](=O)[O-])cc2)CC1 do in these assays?
GPR151 activ: 2.8; MITF inh: 6.5; TEAD-YAP inh: 4.1; FBW7 activator: -0.1

Results for CCN1/C(=C/c2ccc3cc(C)ccc3[n+]2CC)C=Cc2ccccc21 ?
GPR151 activ: -1.2; MITF inh: 8.2; TEAD-YAP inh: 92.2*; FBW7 activator: -1.1

Results for COC(=O)Nc1nc2ccc(C(=O)c3ccc(F)cc3)cc2[nH]1 ?
GPR151 activ: 0.1; MITF inh: 11.6; TEAD-YAP inh: 34.7*!; FBW7 activator: 0.2

What do the screens show for `COC(=O)C1=CN(CCc2ccccc2)C=C(C(=O)OC)C1c1cc(OC)c(OC)c(OC)c1`?
GPR151 activ: -0.9; MITF inh: 10.7; TEAD-YAP inh: 2.0; FBW7 activator: 2.6*

How did COc1ccc(CNCc2ccccc2)cc1OC do in these assays?
GPR151 activ: 0.9; MITF inh: -9.0; TEAD-YAP inh: 2.4; FBW7 activator: -0.3

How did COc1cccc(-c2cnc(NCc3cccc(Cl)c3)n2C)c1 do in these assays?
GPR151 activ: -1.0; MITF inh: 23.8; TEAD-YAP inh: 40.9*; FBW7 activator: 0.4

Results for Cc1cc2nccc(NC(=O)CSc3ccccc3)n2n1 ?
GPR151 activ: 2.7; MITF inh: -12.3; TEAD-YAP inh: 3.5; FBW7 activator: 2.1*

What do the screens show for `COc1ccc(-c2nc(N)c3ncn(-c4ccccc4)c3n2)cc1`?
GPR151 activ: -0.6; MITF inh: -5.7; TEAD-YAP inh: 1.3; FBW7 activator: 0.1

Results for CN1CCN(c2ccc(NC(=O)COc3ccccc3[N+](=O)[O-])cc2)CC1 ?
GPR151 activ: 0.7; MITF inh: 14.8; TEAD-YAP inh: 6.4; FBW7 activator: 0.2

Results for CN1CCN(c2ccc(-c3nc(NCc4cccnc4)c4ncn(-c5ccsc5)c4n3)cc2)CC1 ?
GPR151 activ: -3.1; MITF inh: 32.4; TEAD-YAP inh: 36.0*; FBW7 activator: -0.1

What do the screens show for `O=[N+]([O-])c1ccc(Oc2ccc(S(=O)(=O)N3CCCC3)cc2)cc1`?
GPR151 activ: -0.2; MITF inh: -0.9; TEAD-YAP inh: 2.4; FBW7 activator: 0.2

Results for C[C@]12C=CC(=O)C=C1CCC1C2[C@@H](O)C[C@@]2(C)C1CC[C@]2(O)C(=O)COC(=O)CCC(=O)O (stereo partly drawn) ?
GPR151 activ: 0.6; MITF inh: 1.9; TEAD-YAP inh: -7.3; FBW7 activator: 8.0*

What do the screens show for `Cc1cc(N/N=C/c2ccc(O)cc2O)nc(-c2ccccc2O)n1`?
GPR151 activ: -0.6; MITF inh: 2.7; TEAD-YAP inh: 43.2*; FBW7 activator: -0.4

What do the screens show for `CCOc1cc(C2C(C(=O)OCCOc3ccccc3)=C(C)NC3=C2C(=O)CC(C)(C)C3)cc(Br)c1O` (stereo not drawn)?
GPR151 activ: -0.7; MITF inh: -5.1; TEAD-YAP inh: -10.7; FBW7 activator: 0.0

What do the screens show for `Cn1nccc1Nc1nc(NC2CC2)c2ncn(-c3ccccc3)c2n1`?
GPR151 activ: -2.5; MITF inh: 5.9; TEAD-YAP inh: 40.4*; FBW7 activator: 0.0

What do the screens show for `Cc1sc2ncnc(NC(C)c3ccc(-n4ccnc4)cc3)c2c1C` (stereo not drawn)?
GPR151 activ: 0.9; MITF inh: 4.7; TEAD-YAP inh: 46.8*; FBW7 activator: -0.1

What do the screens show for `NC(=O)CCc1cccc(Oc2ccc(F)cc2)c1`?
GPR151 activ: -2.2; MITF inh: 16.1; TEAD-YAP inh: -6.4; FBW7 activator: 0.1

What do the screens show for `COc1cc(Br)cc(/C=N/NC(=O)c2ccccc2O)c1O`?
GPR151 activ: -0.6; MITF inh: 36.0; TEAD-YAP inh: 71.9*; FBW7 activator: -0.2

What do the screens show for `CCc1ccc(NC(=S)N(Cc2ccccc2)Cc2cccs2)cc1`?
GPR151 activ: -0.6; MITF inh: -6.3; TEAD-YAP inh: 53.7*; FBW7 activator: 0.0

What do the screens show for `O=C(NC(c1ccccc1)c1ccccc1)c1ccccc1Br`?
GPR151 activ: 0.5; MITF inh: 13.1; TEAD-YAP inh: -0.7; FBW7 activator: 0.1

Results for Cc1cc(C)n(CCc2nc3c4ccccc4nc(=S)n3[nH]2)n1 ?
GPR151 activ: -0.2; MITF inh: 6.8; TEAD-YAP inh: 49.0*; FBW7 activator: 0.1

How did COc1ccc(N(/C=C2\Sc3ccccc3C2=O)C(=O)c2ccccc2)cc1 do in these assays?
GPR151 activ: -9.2; MITF inh: -3.8; TEAD-YAP inh: 54.3*; FBW7 activator: -0.1

Results for CCc1c(C)nc2ncnn2c1N1CCC(C(=O)Nc2ccc(C)cc2)CC1 ?
GPR151 activ: -0.7; MITF inh: 8.7; TEAD-YAP inh: 11.8; FBW7 activator: -0.1

How did COc1ccc(-c2c(Nc3ccc(F)c(Cl)c3)c(=O)c2=O)cc1 do in these assays?
GPR151 activ: -1.9; MITF inh: 72.4*; TEAD-YAP inh: -9.4; FBW7 activator: 0.6

What do the screens show for `CCOC(=O)c1sc(NC(=O)CSc2nnc(CNC(=O)c3cccc(C)c3)n2-c2ccc(F)cc2)c(C(=O)OCC)c1C`?
GPR151 activ: 2.4; MITF inh: -7.6; TEAD-YAP inh: -4.0; FBW7 activator: -0.1

Results for COCCCNC(=O)c1cc2c(=O)n(C)c(=O)n(C)c2n1CCOC ?
GPR151 activ: -0.5; MITF inh: -1.9; TEAD-YAP inh: -11.0; FBW7 activator: -0.1

What do the screens show for `CC(=O)c1c2c(n3cc4ccccc4cc13)C(=O)c1ccccc1C2=O`?
GPR151 activ: -1.1; MITF inh: 11.5; TEAD-YAP inh: -2.7; FBW7 activator: 0.0

How did Cc1ncn(-c2ccc(Nc3ncc4cccc(-n5cncn5)c4n3)cc2)n1 do in these assays?
GPR151 activ: 0.2; MITF inh: 5.8; TEAD-YAP inh: -1.3; FBW7 activator: -0.2

Results for COc1cccc(-c2cnc(NCc3cccc(F)c3)n2C)c1 ?
GPR151 activ: -0.2; MITF inh: 44.0; TEAD-YAP inh: 45.5*; FBW7 activator: 0.2

What do the screens show for `COc1ccc(C(=O)N/C(=C/c2ccc(C)o2)C(=O)N2CC3CC(C2)c2cccc(=O)n2C3)cc1[N+](=O)[O-]` (stereo not drawn)?
GPR151 activ: 2.0; MITF inh: 6.5; TEAD-YAP inh: -5.0; FBW7 activator: 0.0

What do the screens show for `COc1ccc(CCNc2cc(-c3ccc(OC)nc3)nc(N)n2)cc1`?
GPR151 activ: -1.4; MITF inh: -0.3; TEAD-YAP inh: 51.0*; FBW7 activator: 0.0

What do the screens show for `Nc1nnc(SCc2ccc(Br)cc2)s1`?
GPR151 activ: -0.6; MITF inh: 14.3; TEAD-YAP inh: -3.9; FBW7 activator: 0.1
